Screens as filed in PubChem.
Sampled rows, rich in hits. Any-hit rate of the full collection: about 1.5%.
PI5P4K alpha inh: blocks human PI5P4K alpha kinase activity | 330,000 compounds, 1.2% hits | PI5P4Kalpha enzyme, ADP-Glo luminescence, 60 min; active compounds read low | P48426 | max response, % | AID 652105; active means max response of -50% or lower; inconclusive means between -30% and -50%; inactive means -30% or higher; further: value at the top dose of about 77 µM
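PI5P4Kalpha ADP-Glo assay; 5 microM ATP final; 60 min RT reaction; HEPES pH 7.4/EGTA/CHAPS, 5% DMSO; controls lacking substrate or enzyme; luminescent end-point.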
APE1 inh: blocks human APE1 abasic DNA cleavage. P27695. recombinant APE1, TAMRA/BHQ-2 abasic DNA cleavage fluorescence. Potency, µM (titrated, usually from 65.8 µM), hits mostly inhibitors. 350,000 compounds, 0.35% hits; further: nearly all actives have a fitted effect of over 55% in size
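Enzyme (0.75 nM final) and test compound are incubated 15 min at room temperature before adding 50 nM quenched THF abasic-site duplex. Cleavage dequenches TAMRA, followed at 525/598 nm over three reads one minute apart.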
RECQ1 inh: RECQ1 (human) helicase inhibition. Potency, µM (titrated, usually from 57.3 µM), hits mostly inhibitors. AID 2549. P46063. RECQ1 DNA unwinding, red fluorescence kinetic read. 240,000 compounds, 0.54% hits; further: nearly all actives have a fitted effect of over 30% in size
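50 nM RECQ1T1 preincubated 15 min with compound in Tris pH 8.0 buffer with MgCl2, DTT, Tween-20 and 2.5 ug/ml poly(dI-dC); started with 200 nM TAMRA/BHQ-2 forked duplex and 2 mM ATP. Unwinding read as fluorescence (525/598 nm), two reads 2 h apart.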
BLM helicase inh: inhibitors of human Bloom syndrome helicase BLM; P54132; recombinant BLM DNA unwinding, fluorescence dequenching; Potency, µM (series often up to 56.1 µM), hits mostly inhibitors; 350,000 compounds, 0.2% hits; further: nearly all actives have a fitted effect of over 35% in size
GCN5L2 inh: inhibitors of human GCN5L2 histone acetyltransferase; Q92830; GCN5L2 HAT assay, ThioGlo1 CoA-SH fluorescence; Potency, µM (titrated, usually from 58.9 µM), most hits filed as inhibitors; 390,000 compounds, 0.21% hits; AID 504327
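Titration-based screen in which CoA formation is detected via maleimide probe ThioGlo1 (50uM) turning fluorescent on thiol reaction; substrates H3(1-25) 75uM and acetyl-CoA 70uM, GCN5L2 20nM, 20 min incubation at room temperature.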
FEN1 inh-1: human FEN1 inhibition; P39748; Recombinant FEN1 flap cleavage, fluorescence, 15 min; Potency, µM (top dose mostly 114 µM), actives largely listed as inhibitors; 390,000 compounds, 0.35% hits; AID 588795; further: nearly all actives have a fitted effect of over 65% in size
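Recombinant FEN1 (10 nM) was preincubated with pin-transferred compounds for 15 min at room temperature, then flap DNA substrate (50 nM final) was added. Plates were read at 0 and 15 min, and normalized concentration–response data were fitted to a four-parameter Hill equation.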
FEN1 inh-2: confirmation of human FEN1 inhibitors; shares compounds with FEN1 inh-1; FEN1 flap cleavage, TAMRA/BHQ2 fluorogenic DNA substrate; Potency, µM, actives largely listed as inhibitors; 880 compounds, 79% hits; AID 720498; further: nearly all actives have a fitted effect of over 60% in size
Large screens that a line does not name were inactive (follow-up assays come after a bar, where shown); ! = a repeat was not active. Unless noted, the call rests on the fitted dose curve; in most records, active means well fitted curve in the direction sought with a large enough effect; inconclusive means small, poorly fitted or top-dose-only effect, or another doubt; inactive means no such curve, though single readings can be large; an effect the other way counts as inactive or inconclusive.

O=C(O)c1cc(N=Nc2ccc(O)c(C(=O)O)c2)ccc1O	none (no result: PI5P4K alpha inh, APE1 inh, RECQ1 inh, FEN1 inh-1)
CC(C)C[C@H](NC(=O)[C@H](CCCCN)NC(=O)CNC(=O)[C@H](CC(C)C)NC(=O)[C@@H](N)C(C)C)C(=O)N[C@@H](CO)C(=O)N[C@@H](CCC(N)=O)C(=O)N[C@@H](CCC(=O)O)C(=O)N[C@@H](CC(C)C)C(=O)N[C@@H](Cc1cnc[nH]1)C(=O)N[C@@H](CCCCN)C(=O)N[C@@H](CC(C)C)C(=O)N[C@@H](CCC(N)=O)C(=O)N[C@H](C(=O)N[C@@H](Cc1ccc(O)cc1)C(=O)N1CCC[C@H]1C(=O)N[C@@H](CCCNC(=N)N)C(=O)N[C@H](C(=O)N[C@@H](CC(N)=O)C(=O)N[C@H](C(=O)NCC(=O)N[C@@H](CO)C(=O)NCC(=O)N[C@H](C(=O)N1CCC[C@H]1C(N)=O)[C@@H](C)O)[C@@H](C)O)[C@@H](C)O)[C@@H](C)O	none (no result: PI5P4K alpha inh, FEN1 inh-1)
O=c1[nH]c2ccc(S(=O)(=O)N3CCN(S(=O)(=O)c4c(F)cccc4F)CC3)cc2[nH]c1=O	none (no result: PI5P4K alpha inh, APE1 inh, RECQ1 inh, BLM helicase inh, GCN5L2 inh, FEN1 inh-1) | FEN1 inh-2 inconclusive
CCc1ccc(/C=C(/C#N)C(N)=S)s1	none
O=C(O)c1ccc(N2C(=O)CSC2=S)cc1	none (no result: APE1 inh, RECQ1 inh, BLM helicase inh, GCN5L2 inh) | FEN1 inh-2 inconclusive
CC1=C(C(=O)Nc2ccccc2)C(c2ccc[nH]2)n2ncnc2N1 (stereo not drawn)	GCN5L2 inh inconclusive, FEN1 inh-1 inconclusive (no result: PI5P4K alpha inh, RECQ1 inh) | FEN1 inh-2 75.7
Cc1ccccc1Nc1nc(N)nc(COC(=O)c2ccc([N+](=O)[O-])o2)n1	FEN1 inh-1 inconclusive (no result: RECQ1 inh, BLM helicase inh) | FEN1 inh-2 21.3
Cc1ccc(NC(=O)CN2C(=O)S/C(=C\c3cc(Cl)c(OCC(=O)O)c(Cl)c3)C2=O)cc1	PI5P4K alpha inh inconclusive, APE1 inh 7.52µM, BLM helicase inh inconclusive, FEN1 inh-1 44.7µM (no result: RECQ1 inh) | FEN1 inh-2 75.7
O=[N+]([O-])c1ccc(C=Nc2cccc3ccccc23)s1	APE1 inh inconclusive, FEN1 inh-1 inconclusive | FEN1 inh-2 6.01
C[C@H]1C(=O)N(S(=O)(=O)c2ccccc2[N+](=O)[O-])[C@H]1c1ccc(-c2ccccc2)cc1	FEN1 inh-1 inconclusive (no result: PI5P4K alpha inh, GCN5L2 inh)
O=C(O)c1ccc2nc(-c3ccco3)c(-c3ccco3)nc2c1	PI5P4K alpha inh inconclusive, APE1 inh inconclusive, FEN1 inh-1 35.5µM | FEN1 inh-2 15.1
c1ccc(CNc2c3ccccc3nc3ccccc23)cc1	FEN1 inh-1 inconclusive (no result: RECQ1 inh) | FEN1 inh-2 10.7
CCN(CC)CCC(=O)Nc1cccc2c1C(=O)c1ccccc1C2=O	APE1 inh inconclusive, FEN1 inh-1 15.8µM | FEN1 inh-2 6.01
Oc1ccc(CCNc2c3ccccc3nc3ccccc23)cc1O	APE1 inh inconclusive, FEN1 inh-1 17.8µM (no result: RECQ1 inh) | FEN1 inh-2 3.01
C[C@@H]1O[C@@H](Oc2c(-c3cc(O)c(O)c(O)c3)oc3cc(O)cc(O)c3c2=O)[C@H](O)[C@H](O)[C@H]1O	PI5P4K alpha inh inconclusive, APE1 inh inconclusive, RECQ1 inh 28.2µM!, FEN1 inh-1 2.24µM | FEN1 inh-2 3.01
O=[N+]([O-])c1cccc(-c2nnc3cccc(Cl)n23)c1	none (no result: RECQ1 inh)
O=C1c2cccc(O)c2C(=O)c2c(O)cccc21	GCN5L2 inh inconclusive (no result: PI5P4K alpha inh, FEN1 inh-1)
O=c1oc(-c2ccc(C(F)(F)F)cc2)nn1Cc1cc(Cl)ccc1O	none (no result: PI5P4K alpha inh, FEN1 inh-1)
CC(OC(=O)/C(C#N)=C/c1ccc(N(C)C)cc1)C(=O)N(C)Cc1ccccc1 (stereo not drawn)	FEN1 inh-1 inconclusive (no result: RECQ1 inh) | FEN1 inh-2 75.7
O=S(=O)(O)c1cc(O)c(N=Nc2ccc(O)cc2O)c2ccccc12	PI5P4K alpha inh -77.8, FEN1 inh-1 35.5µM (no result: APE1 inh, RECQ1 inh, BLM helicase inh, GCN5L2 inh) | FEN1 inh-2 84.9
O=C(NCc1ccccc1C(F)(F)F)c1cccc2c1C(=O)c1ccc(N3CCC(N4CCCCC4)CC3)cc1S2(=O)=O	none (no result: APE1 inh, RECQ1 inh, BLM helicase inh, GCN5L2 inh, FEN1 inh-1) | FEN1 inh-2 75.7
COc1ccc2c(c1)c(=O)oc1cc(OCC(=O)NC3CC3)ccc12	APE1 inh inconclusive
CN(C)CCCNc1c2ccccc2nc2ccccc12	APE1 inh 9.47µM, FEN1 inh-1 11.2µM (no result: RECQ1 inh) | FEN1 inh-2 8.49
O=C(CSc1nnc(-c2cccc(S(=O)(=O)N3CCCC3)c2)n1-c1ccccc1)Nc1ccccc1	none (no result: PI5P4K alpha inh, RECQ1 inh, BLM helicase inh, GCN5L2 inh, FEN1 inh-1)
O=C1c2ccccc2NC(c2ccc(OCc3ccccc3)c(OCc3ccccc3)c2)N1Cc1ccco1 (stereo not drawn)	none (no result: PI5P4K alpha inh, APE1 inh, RECQ1 inh, BLM helicase inh, GCN5L2 inh)
COc1cccc(-c2nc(NCCN3CCOCC3)c3ccccc3n2)c1O	APE1 inh inconclusive, GCN5L2 inh inconclusive, FEN1 inh-1 39.8µM | FEN1 inh-2 inconclusive
c1ccc(Nc2nc(NCc3ccco3)nc3nccnc23)cc1	none (no result: PI5P4K alpha inh, APE1 inh, RECQ1 inh, BLM helicase inh, GCN5L2 inh)
